Measured values: PubChem BioAssay (NCI)
About 83,000 compounds went through this panel and 20% of them were active in at least one assay; those are over-represented in the sample as a whole.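 Interpretation: 100, growth as untreated; towards 0, rising growth inhibition; 0, no net growth; 0 to -100, cell death. Compounds scoring below 10 were considered active.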 The source made the active and inactive calls.

What follows are molecules tested on SF-268 CNS (assay: NCI-60 one-dose screen, 48 h (100 = growth as untreated, 0 = no growth, -100 = all killed)). Settings: 10 µM unless noted.
For `O=C(NCCNc1nccc(-n2ccc3cccnc32)n1)c1ccc(C(F)(F)F)cc1`, the growth was 97.8% (inactive). `C=C(C)[C@@H]1C[C@@H]2Cc3cc(Cl)ccc3N1O2` was tested, and the growth was 106% (inactive). With `O=S(=O)(CC(O)(c1ccccc1)c1ccccc1)CC(O)(c1ccccc1)c1ccccc1` the growth was 85.3% (inactive). `NC1=NC(SCc2ccccc2CCl)c2ncn(Cc3ccccc3CCl)c2N1` (configuration not stated) was tested, and the growth was 54.9% (inactive). `C=C[C@@H]1C[C@@H]2Cc3c(C)cc(C)cc3N1O2` was tested, and the growth was 93% (inactive). `COc1cc(/C=N\NC(=O)CN2CCN(c3cc4c(cc3F)c(=O)c(C(=O)N/N=C/c3cc(OC)c(OC)c(OC)c3)cn4C3CC3)CC2)cc(OC)c1OC` was tested, and the growth was -6.34% (active). `Fc1ccc(-c2nc(-c3nc4ncccc4[nH]3)cc3c2[nH]c2ccccc23)cc1F` was tested, and the growth was 71.1% (inactive). For `COc1cc(-c2nc(-c3nc4ccc(Cl)cc4[nH]3)cc3c2[nH]c2ccccc23)cc(OC)c1OC`, the growth was 68% (inactive). For `C=C(C)[C@@H]1C[C@@H]2Cc3ccc(Cl)c(C)c3N1O2`, the growth was 96.8% (inactive). With `CCCCCCCCC(C)OC(=O)c1nn(C(C)=O)c2ccccc12` (configuration not stated) the growth was 102% (inactive). `COc1cc(/C(C#N)=C/c2ccc3c(c2OC)OCO3)cc2c1OCO2` was tested, and the growth was 47.1% (inactive). With `CC12CCC3C4(C)COC(c5ccco5)OC4CCC3(C)C1CC(C1=CCOC1=O)O2` (configuration not stated) the growth was 98.5% (inactive). In the case of `C=C1CCC2C3(C)COC(c4ccc(N(C)C)cc4)OC3CCC2(C)C1C/C=C1/C(=O)OCC1O` (configuration not stated), the growth is reported as 74.9% (inactive).

These molecules were tested on SF-295 CNS in the same assay as above. Settings: 10 µM unless noted.
With `N#C/C(=C1C=C/C(=N/O)C(Cl)=C/1)c1ccc(Cl)cc1` the growth was 141% (inactive). In the case of `c1coc(CNc2ccnc(Nc3ccc(OCCN4CCCCC4)cc3)n2)c1`, the growth is reported as 95.1% (inactive). In the case of `C=C1CCC2C(C)(CO)C(O)CCC2(C)C1C/C=C1/C(=O)OCC1O/C=C/c1ccccc1` (configuration not stated), the growth is reported as 92.7% (inactive). In the case of `C=C(C)[C@@H]1CC[C@]2(C(=O)N3CCNCC3)CC[C@]3(C)[C@H](CC[C@@H]4[C@@]5(C)C/C(=C/c6ccncc6)C(=O)C(C)(C)[C@@H]5CC[C@]43C)[C@@H]12`, the growth is reported as 104% (inactive). In the case of `CCOC(=O)C1C(=O)C=C(c2ccc(OC)cc2)CC1c1sc(N(C)Cc2ccccc2)nc1Cl` (configuration not stated), the growth is reported as 83.6% (inactive). In the case of `COc1cc(/C=C/C(=O)/C=C/c2cc(OC)c3c(c2)OCO3)cc2c1OCO2`, the growth is reported as 94.5% (inactive). In the case of `C[n+]1c(/C=C/c2c(O)ccc3ccccc23)ccc2ccccc21`, the growth is reported as 40.6% (inactive). In the case of `CCN(CC)CCC(CNc1c2ccc(Cl)cc2nc2ccc(OC)cc12)c1ccccc1` (configuration not stated), the growth is reported as -33.2% (active). With `C=C1CC2(OC1=O)C(=O)N(CCCN1C(=O)C3(CC(=C)C(=O)O3)c3ccccc31)c1ccccc12` (configuration not stated) the growth was 82.1% (inactive). In the case of `CN(CCCCCl)P(=O)(OCc1ccc([N+](=O)[O-])o1)C(F)(F)C[C@H](NC(=O)CNC(=O)c1ccc(N=[N+]=[N-])cc1)C(=O)NCCc1ccc(O)cc1` (some centres not stated), the growth is reported as 101% (inactive). `COc1ccc(C(=O)N2NC(=O)/C(=C/c3ccc(Br)cc3)N=C2c2ccccc2)cc1` was tested, and the growth was 92.7% (inactive). For `N#Cc1c(-c2ccccc2)cc(-c2ccccc2)n(CC(=O)NO)c1=O`, the growth was 63.5% (inactive). `COc1ccc(Nc2ncccc2C(=O)NCc2cn(Cc3cccc(Oc4ccccc4)c3)nn2)c(OC)c1` was tested, and the growth was 7.69% (active). For `N/C(=N\S(=O)(=O)c1ccccc1)Nc1nc2ccccc2s1`, the growth was 92.7% (inactive). For `O=S(=O)(NCCCNc1nccc(-n2ccc3cccnc32)n1)c1cccc(C(F)(F)F)c1`, the growth was 112% (inactive). For `COc1cc(NC(N)=NCCC(C)(C)Oc2ccc(C(F)(F)F)cc2)ncc1C#N`, the growth was -40.7% (active). `COc1ccc2c(c1)[nH]c(=O)c1c3cc(OC)ccc3cn21` was tested, and the growth was -18% (active). In the case of `FC(F)(F)c1cccc(-c2cn3c(ccc4ccccc43)n2)c1`, the growth is reported as 88.5% (inactive). `COc1ccc(CN2CCc3c(Sc4ccccc4)nc(N)nc3C2=O)c(OC)c1` was tested, and the growth was 69.6% (inactive). `COc1ccc(Nc2ncccc2C(=O)NCc2cn(Cc3cccc(Oc4ccccc4)c3)nn2)cc1` was tested, and the growth was 33.7% (inactive). With `CCN(CC)CCC(CNc1ccnc2cc(Cl)ccc12)c1ccc(Cl)cc1` (configuration not stated) the growth was -75.4% (active). In the case of `Cc1ccc(S(=O)(=O)C2=C3C(=C(c4ccccc4)c4ccccc43)CN(S(=O)(=O)c3ccc(C)cc3)C2)cc1`, the growth is reported as 68.3% (inactive). In the case of `O=C1C(Cl)=C(Nc2ccccn2)C(=O)c2ccccc21`, the growth is reported as 82.9% (inactive). For `COc1cc(/C=C/C(=O)N2CCN(C(=O)/C=C/c3cc(OC)c(OC)c(OC)c3)CC2)cc(OC)c1OC`, the growth was 122% (inactive). With `c1ccc(-c2nnc(-c3ccccn3)s2)nc1` the growth was 100% (inactive). `Cc1c(C(=O)/C=C/c2csc3ccccc23)[n+](=O)c2ccccc2n1[O-]` was tested, and the growth was 84.6% (inactive). With `O=C(NCCNc1nccc(-n2ccc3cccnc32)n1)c1ccc(C(F)(F)F)cc1` the growth was 101% (inactive). For `C=C(C)[C@@H]1C[C@@H]2Cc3cc(Cl)ccc3N1O2`, the growth was 108% (inactive). In the case of `O=S(=O)(CC(O)(c1ccccc1)c1ccccc1)CC(O)(c1ccccc1)c1ccccc1`, the growth is reported as 74.8% (inactive). `NC1=NC(SCc2ccccc2CCl)c2ncn(Cc3ccccc3CCl)c2N1` (configuration not stated) was tested, and the growth was 101% (inactive). For `C=C[C@@H]1C[C@@H]2Cc3c(C)cc(C)cc3N1O2`, the growth was 92.1% (inactive). In the case of `COc1cc(/C=N\NC(=O)CN2CCN(c3cc4c(cc3F)c(=O)c(C(=O)N/N=C/c3cc(OC)c(OC)c(OC)c3)cn4C3CC3)CC2)cc(OC)c1OC`, the growth is reported as 17.4% (inactive). In the case of `Fc1ccc(-c2nc(-c3nc4ncccc4[nH]3)cc3c2[nH]c2ccccc23)cc1F`, the growth is reported as 86.9% (inactive). With `COc1cc(-c2nc(-c3nc4ccc(Cl)cc4[nH]3)cc3c2[nH]c2ccccc23)cc(OC)c1OC` the growth was 61.3% (inactive). `C=C(C)[C@@H]1C[C@@H]2Cc3ccc(Cl)c(C)c3N1O2` was tested, and the growth was 95.4% (inactive). In the case of `CCCCCCCCC(C)OC(=O)c1nn(C(C)=O)c2ccccc12` (configuration not stated), the growth is reported as 91.5% (inactive). With `COc1cc(/C(C#N)=C/c2ccc3c(c2OC)OCO3)cc2c1OCO2` the growth was 6% (active). For `CC12CCC3C4(C)COC(c5ccco5)OC4CCC3(C)C1CC(C1=CCOC1=O)O2` (configuration not stated), the growth was 97.9% (inactive). With `C=C1CCC2C3(C)COC(c4ccc(N(C)C)cc4)OC3CCC2(C)C1C/C=C1/C(=O)OCC1O` (configuration not stated) the growth was 95.6% (inactive).
